Source: PubChem BioAssay (National Center for Advancing Translational Sciences (NCATS))
Compounds with a hit are over-represented: about 1.3% of the library has one in this group of screens.
12-LOX inh = blocks human arachidonate 12S-lipoxygenase. purified 12hLO, xylenol orange hydroperoxide absorbance. Potency, µM (titrated, usually from 108 µM), for the others: at the highest dose activity change, negative = inhibition, hits mostly inhibitors. hit rate 1.1% among 580,000. AID 1671190; further: potency means the concentration at half of the fitted maximal effect; on the % scale 0 is the no-effect control and ±100 the full control effect
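Hydroperoxide product was detected by ferrous iron/xylenol orange as the 573 to 405 nm absorbance ratio. Arachidonic acid at 40 uM (final) was turned over for 30 min at room temperature by 150 nM human 12hLO, pH 7.0 Hepes buffer, after 15 min compound preincubation.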
Vif-A3G inh = blocks the Vif interaction with human APOBEC3G; AID 602310; Q9HC16; HeLa A3G-eYFP + Vif (tagged APOBEC3G with the HIV-1 protein that degrades it), YFP fluorescence, overnight; hit rate 0.076% among 410,000; Potency, µM (highest dose often 46.1 µM), inactives show at the highest dose activity, negative = active, most hits filed as inhibitors; further: potency means the concentration at half of the fitted maximal effect; on the % scale 0 is the no-effect control and ±100 the full control effect; nearly all actives have a fitted effect of over 60% in size
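HeLa cells stably expressing Vif and C-terminally eYFP-tagged A3G, seeded overnight at 37 deg C, then exposed to compound by pintool overnight at 37 deg C. Rise in yellow fluorescence (Ex 488/Em 500-530, Acumen) marks blocked Vif-driven A3G degradation.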
Vif-A3F inh = blocks the Vif interaction with APOBEC3F; HeLa A3F-eYFP + Vif (tagged APOBEC3F with the HIV-1 protein that degrades it), YFP fluorescence increase; Potency, µM (doses to about 46.1 µM), without a hit: top-dose activity, negative = active; hit rate 0.2% among 390,000; further: potency means the concentration at half of the fitted maximal effect; % of control where 0% means no effect; nearly all actives have a fitted effect of over 65% in size
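HeLa cells stably expressing A3F-eYFP plus Vif, plated and incubated overnight at 37 deg C, then exposed to compounds overnight at 37 deg C. Blocked degradation read as raised yellow fluorescence (Ex 488/Em 500-530).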
TRPML1 blocker = blocks the human TRPML1 channel; TRPML1-inducible cells, Ca2+ dye fluorescence, FDSS; active compounds read low; inhibition of EC80 agonist-evoked calcium signal; hit rate 0.02% among 390,000; Q9GZU1; activity change, negative = inhibition, % (concentration not given with the values); in the data active means activity change below about -50%; inconclusive means between about -30% and that limit;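 further: stimulus is agonist 54-4 at its EC80 concentration; on the % scale 0 is the no-effect control and ±100 the full control effect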
Target sequence (Q9GZU1 whole entry, looked up): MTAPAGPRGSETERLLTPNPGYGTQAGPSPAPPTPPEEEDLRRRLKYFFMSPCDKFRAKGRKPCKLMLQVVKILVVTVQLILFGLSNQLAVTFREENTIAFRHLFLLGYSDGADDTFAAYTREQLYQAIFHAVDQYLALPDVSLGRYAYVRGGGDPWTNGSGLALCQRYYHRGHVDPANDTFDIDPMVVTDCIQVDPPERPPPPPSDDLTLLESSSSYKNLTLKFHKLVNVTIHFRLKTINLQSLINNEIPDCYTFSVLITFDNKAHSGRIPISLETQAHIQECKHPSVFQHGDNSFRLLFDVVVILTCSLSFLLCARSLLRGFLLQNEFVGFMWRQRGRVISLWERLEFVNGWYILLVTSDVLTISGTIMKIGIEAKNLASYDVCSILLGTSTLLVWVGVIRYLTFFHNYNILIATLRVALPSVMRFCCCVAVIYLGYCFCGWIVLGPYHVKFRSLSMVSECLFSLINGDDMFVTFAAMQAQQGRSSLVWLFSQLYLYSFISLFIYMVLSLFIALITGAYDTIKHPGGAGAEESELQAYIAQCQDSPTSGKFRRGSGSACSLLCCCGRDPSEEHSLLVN
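TRPML1-DL cells, Tet-induced overnight (~16 h, 37 °C) at 1,500 cells/well, were loaded with Ca8 no-wash dye plus quencher for 45-90 min at room temperature. Compounds were pinned during FDSS kinetic reading; agonist 54-4 at EC80 (4 uM final) then added.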
TRPML1 agonist = human mucolipin-1 channel agonism; Q9GZU1; TRPML1-expressing cells, Ca2+ dye fluorescence, FDSS; activation, % (concentration not given with the values); hit rate 0.12% among 410,000; AID 624414; in the data active means activation above about 50%; inconclusive means mostly about 30% to 49%; further: 0% is about no effect
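In this qHTS format, compounds were pin-transferred onto Ca8-dye-loaded TRPML1-DL cells induced with Tet overnight, and intracellular Ca2+ fluorescence was recorded kinetically for 110 s after a 10 s baseline. A subsequent 4uM final 54-4 (EC80) addition followed by a second 110 s read served as the antagonist phase.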
Glioma ERSR ind = inducers of ER stress response in human glioma cells; U87-MG GRP78 promoter luciferase reporter, 16 h; Potency, µM, without a hit: top-dose activation, actives largely listed as activators; hit rate 0.02% among 420,000; further: potency means the concentration at half of the fitted maximal effect; series mostly up to about 76 µM; % of control where 0% means no effect; nearly all actives have a fitted effect of over 35% in size
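ERSR induction read as luciferase luminescence (Bright-Glo, 10 min at room temperature) in stably transfected human U87-MG glioma cells exposed to compounds for 16 h, using GRP78 as sensor.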
* marks the source's active call; other numbers are inactive results; ! = not confirmed by another sample; [ ] = dose if it differs, or a comment. Unless noted, the call rests on the fitted dose curve; in most records, active means well fitted curve in the direction sought with a large enough effect; inconclusive means small, poorly fitted or top-dose-only effect, or another doubt; inactive means no such curve, though single readings can be large; an effect the other way counts as inactive or inconclusive.

Cc1noc(C)c1C(=O)N1CCC2(CCCN(C(c3ccccc3)c3ccccc3)C2)CC1 was read as 12-LOX inh 12%[57.4 µM] and Glioma ERSR ind 28µM*.
Screening CSc1nsc(/C=C/Nc2ccc(C)c(C)c2)c1C#N returned 12-LOX inh -28%, Vif-A3G inh -31%, Vif-A3F inh inconclusive, TRPML1 blocker 11, TRPML1 agonist 0 and Glioma ERSR ind 3%.
For Cc1ccc(-c2cc(-c3ccc(F)cc3)nc(N)c2C#N)o1 the results were 12-LOX inh 6.3µM*, Vif-A3G inh -11%, Vif-A3F inh -7%, TRPML1 blocker -1, TRPML1 agonist 3 and Glioma ERSR ind -11%.
For O=C1[C@H]2[C@@H](c3ccccc3)N[C@]3(CCCN(Cc4ccc(Br)cc4)C3=O)[C@H]2C(=O)N1Cc1ccccc1 the results were 12-LOX inh -77%, Vif-A3G inh -6%, Vif-A3F inh -5%, TRPML1 blocker 5, TRPML1 agonist 0 and Glioma ERSR ind 1%.
For CCOC(=O)C1=C(O)/C(=C\c2ccc(CNS(=O)(=O)c3ccc(Br)cc3)o2)N=C1C the results were 12-LOX inh 45µM*, Vif-A3G inh 0%, Vif-A3F inh 2%, TRPML1 blocker 4, TRPML1 agonist 1 and Glioma ERSR ind -4%.
For Cc1ccccc1-c1nc(N2CCOCC2)c2ccccc2n1 the results were 12-LOX inh inconclusive and Glioma ERSR ind -2%.
Screening COc1ccc(CCNC(=O)/C=C/c2ccco2)cc1OC returned 12-LOX inh inconclusive, Vif-A3G inh 0%, Vif-A3F inh -15%, TRPML1 blocker 7, TRPML1 agonist -1 and Glioma ERSR ind -5%.
For C=CCNC(=O)C(C)OC(=O)c1cc2ccc(OC)cc2nc1C (stereo not drawn) the results were 12-LOX inh 1%.
For COc1ccc(C(=O)c2sc3nc(C)cc(-c4cccs4)c3c2N)cc1 the results were 12-LOX inh -14%, Vif-A3G inh 13µM*, Vif-A3F inh 22µM*, TRPML1 blocker 1, TRPML1 agonist inconclusive and Glioma ERSR ind -3%.
`CCn1c(C)nc2cc(C(=O)NNS(=O)(=O)c3ccccc3F)ccc21` gave 12-LOX inh 4.5µM*, Vif-A3G inh -5%, TRPML1 blocker 16, TRPML1 agonist 0 and Glioma ERSR ind -12%.
O=C1CC(NC(=O)C(F)(F)F)=NN1c1ccccc1 was read as 12-LOX inh -11%, Vif-A3G inh 1%, Vif-A3F inh -2%, TRPML1 blocker 24, TRPML1 agonist 2 and Glioma ERSR ind -4%.
For Oc1cc(O)cc(/C=C/c2ccc(O)c(O)c2)c1 the results were 12-LOX inh 7.9µM*!, Vif-A3G inh inconclusive, Vif-A3F inh -5%, TRPML1 blocker -6, TRPML1 agonist 0 and Glioma ERSR ind -12%.
`Cc1ccccc1CN1CCN(C(=O)c2cccc3ccccc23)CC1` gave 12-LOX inh 2.8µM*, Vif-A3G inh 3%, Vif-A3F inh 0%, TRPML1 blocker 11, TRPML1 agonist 0 and Glioma ERSR ind -3%.
COc1ccccc1NC(=O)c1ncoc1-c1cccc(C)c1 was read as 12-LOX inh 13%.
`COc1cc(/C=C2/C(=O)NN(c3cccc(C)c3)C2=O)cc([N+](=O)[O-])c1O` gave 12-LOX inh inconclusive, Vif-A3G inh 3%, Vif-A3F inh 0%, TRPML1 blocker -8, TRPML1 agonist 2 and Glioma ERSR ind -6%.
CCOC(=O)C(=NC1CCS(=O)(=O)C1)NNc1ccccc1Cl (stereo not drawn) was read as 12-LOX inh 13µM*, Vif-A3G inh 4%, Vif-A3F inh 0% and Glioma ERSR ind 0%.
For Cc1cc(=S)[nH]c2c(C)cccc12 the results were 12-LOX inh 1.1µM*!, Vif-A3G inh -6%, Vif-A3F inh -2%, TRPML1 blocker -16, TRPML1 agonist 3 and Glioma ERSR ind -4%.
`CC(C)CCn1c(SCC(=O)c2ccccc2)nc2c1c(=O)n(C)c(=O)n2C` gave 12-LOX inh 18µM*.
Screening CN(C)S(=O)(=O)N1CCN(C(=O)Cc2ccccc2F)CC1 returned 12-LOX inh 39%.
Screening COC(=O)c1ccn(Cc2ccc(Cl)cc2Cl)n1 returned 12-LOX inh 17%.
COC(=O)C1=C(O)/C(=C\c2ccc(CNS(=O)(=O)c3ccccc3)o2)N=C1C was read as 12-LOX inh inconclusive, Vif-A3G inh 0%, Vif-A3F inh -12%, TRPML1 blocker -3, TRPML1 agonist 4 and Glioma ERSR ind -2%.
Screening Cc1cc(C(F)(F)F)c(C#N)c(=S)[nH]1 returned 12-LOX inh 16µM*.
For COc1cc(C2CC(=O)N3CN(c4ccc(C)cc4)CSC3=C2C#N)cc(Br)c1O (stereo not drawn) the results were 12-LOX inh 1.3µM*.
Screening O=C1c2ccccc2-c2cccnc21 returned 12-LOX inh 2%, Vif-A3G inh -7%, Vif-A3F inh 1%, TRPML1 blocker 8, TRPML1 agonist 0 and Glioma ERSR ind -4%.
`Cc1ccccc1C(=O)NC1CCCC1` gave 12-LOX inh 35%.
Screening COc1ccccc1NC(=S)N/N=C1\CC(C)(C)Oc2ccc(O)cc21 returned 12-LOX inh inconclusive, Vif-A3G inh 3%, Vif-A3F inh 0%, TRPML1 blocker 6, TRPML1 agonist 2 and Glioma ERSR ind -6%.
CC12CC3(C)CC(CC(=O)O)(C1)CC(CC(=O)O)(C2)C3 was read as 12-LOX inh -8%.
For CC(C)OC(=O)C(CC(=O)O)N1CCOCC1 (stereo not drawn) the results were 12-LOX inh 5.6µM*, Vif-A3G inh 3%, Vif-A3F inh -1%, TRPML1 blocker 11, TRPML1 agonist 0 and Glioma ERSR ind -7%.
O=C(CCc1ccccc1)NC1(C(F)(F)F)C(=O)Nc2c1c(=O)[nH]c(=O)n2CCc1ccccc1 (stereo not drawn) was read as 12-LOX inh 7%.
For O=C1CC(c2ccccc2)N(C(=O)CNC(=O)c2[nH]nc3c2COc2ccccc2-3)CCCCCN1 (stereo not drawn) the results were 12-LOX inh 36%.
For NC(=S)Nc1nc2ccccc2s1 the results were 12-LOX inh 6.3µM*, Vif-A3G inh 1%, Vif-A3F inh inconclusive, TRPML1 blocker -1, TRPML1 agonist 0 and Glioma ERSR ind 4%.
Screening Oc1ccc(Cl)c2cccnc12 returned 12-LOX inh 4.5µM*!, Vif-A3G inh 0%, Vif-A3F inh -10%, TRPML1 blocker -3, TRPML1 agonist 0 and Glioma ERSR ind -4%.
For Cc1ccc(C(C)C)c(OCCCNCc2cccnc2)c1 the results were 12-LOX inh -16%, Vif-A3G inh 10%, Vif-A3F inh 1%, TRPML1 blocker -10, TRPML1 agonist 5 and Glioma ERSR ind -6%.
For CC(NO)C(C)(C)NO (stereo not drawn) the results were 12-LOX inh 22µM*!, Vif-A3G inh -2%, Vif-A3F inh -7%, TRPML1 blocker 0, TRPML1 agonist 0 and Glioma ERSR ind -4%.
`CCOc1ccc2nc(N3C(=O)/C(=C/c4ccc(Cl)cc4)NC3=S)sc2c1` gave 12-LOX inh 3%, Vif-A3G inh -3%, Vif-A3F inh 5µM*, TRPML1 blocker 7, TRPML1 agonist 0 and Glioma ERSR ind 0%.
